Measurements from PubChem BioAssay (NCI).
Where “and” joins values, the source holds several entries; their conditions need not be identical. Equal values may be shown once. The panel holds about 79,000 compounds, 15% with a hit somewhere; the sample as a whole holds those more often. The source holds several records for some structures; these can differ, active in one and inactive in another. Calls of active or inactive are those of the source. No stated cut-off is given here; in the data, active means growth inhibition above about 70%; inactive means the rest.

Tests used:
[1] = NCI Yeast Anticancer Drug Screen. Data for the rad50 strain (AID 155);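 further: 0% = growth of vehicle-only cultures of the same strain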; conditions: S. cerevisiae rad50 strain growth inhibition; at 50.0 µM; stronger effect = higher value
In short: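 Readout: growth inhibition relative to vehicle-treated cultures. Compound exposure was carried out in a genetically defined yeast strain deficient in DNA damage repair.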

[2] = NCI Yeast Anticancer Drug Screen. Data for the mec2-1 strain (AID 157); conditions: S. cerevisiae mec2-1 strain, at 50.0 µM, stronger effect = higher value
In short: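 Using mec2-1 yeast: add compound, measure growth, express inhibition versus vehicle-treated cultures.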

[3] = NCI Yeast Anticancer Drug Screen. Data for the sgs1 mgt1 strain (AID 161);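 further: 0% = growth of cultures given vehicle only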; conditions: S. cerevisiae sgs1 mgt1 strain, at 50.0 µM, stronger effect = higher value
In short: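 Yeast cells carrying a defined DNA-repair defect were exposed to test compounds. Growth inhibition was measured relative to vehicle-treated controls.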

[4] = NCI Yeast Anticancer Drug Screen. Data for the cln2 rad14 strain (AID 165);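 further: 0% = growth equal to vehicle treated cultures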; conditions: S. cerevisiae cln2 rad14 strain, at 50.0 µM, stronger effect = higher value
In short: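 Yeast strain cln2 rad14, bearing defects in cell cycle control and DNA repair, serves as the test system; values reflect growth inhibition compared with vehicle.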

[5] = NCI Yeast Anticancer Drug Screen. Data for the bub3 strain (AID 167); conditions: S. cerevisiae bub3 mutant strain, at 50.0 µM, stronger effect = higher value
In short: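 Readout: yeast growth inhibition, expressed relative to vehicle-only wells. The test organism is a mutant strain from a panel with lesions in DNA repair or checkpoint genes.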

[6] = NCI Yeast Anticancer Drug Screen. Data for the mlh1 rad18 strain (AID 175); conditions: S. cerevisiae mlh1 rad18 strain growth inhibition; at 50.0 µM; stronger effect = higher value
In short: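 Steps: expose repair-defective yeast to compound; measure growth; express inhibition against vehicle-treated controls.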

SMILES	growth inhibition [1]	growth inhibition [2]	growth inhibition [3]	growth inhibition [4]	growth inhibition [5]	growth inhibition [6]
Cc1[nH]n(-c2ccc(S(=O)(=O)O)cc2)c(=O)c1N=Nc1ccccc1	-0.4% (inactive) and -2.2% (inactive)	6.55% (inactive) and -21.9% (inactive)	-10% (inactive) and 2.1% (inactive)	0.95% (inactive) and 8.8% (inactive)	10.8% (inactive) and 4.1% (inactive)	-0.6% (inactive) and 15.1% (inactive)
NC(CCCc1ccccc1)C(=O)O (stereo unspecified)	7.05% (inactive) and 3.35% (inactive)	-7.4% (inactive) and 0.65% (inactive)	-5.15% (inactive) and 1.45% (inactive)	-77% (inactive) and -22.5% (inactive)	20.6% (inactive) and -1.2% (inactive)	-26.9% (inactive) and -10% (inactive)
C[N+](C)(C)CCOC(=O)c1ccccc1CBr	-10.6% (inactive) and 52.1% (inactive)	22.8% (inactive) and 96.6% (active)	16.8% (inactive) and 85.9% (active)	40.9% (inactive) and 97.7% (active)	35.5% (inactive) and 99.2% (active)	3.95% (inactive) and 64.9% (inactive)
COC(=O)CCC1C(C)(C(C)=O)CCC2C1(C)CCC1(C)C3CC(C)(C)CCC3(C)CCC21C (stereo unspecified)	1.65% (inactive) and 1.05% (inactive)	1.05% (inactive) and -5.35% (inactive)	-11.8% (inactive) and -15.2% (inactive)	-7.8% (inactive) and -3.65% (inactive)	-3.9% (inactive) and -2.15% (inactive)	13.8% (inactive) and 4.4% (inactive)
O=C(Nc1ccccc1)C1CCCCC1CO (stereo unspecified)	18.9% (inactive) and 7.15% (inactive)	5.95% (inactive) and 17.4% (inactive)	9.95% (inactive) and 22.1% (inactive)	7% (inactive) and 7.1% (inactive)	2.65% (inactive) and -6.15% (inactive)	5.95% (inactive) and 31.8% (inactive)
O=[N+]([O-])c1cc(S(=O)(=O)O)ccc1Cl	-9.65% (inactive) and 14.6% (inactive)	3.25% (inactive) and -1.15% (inactive)	-9.3% (inactive) and -7.65% (inactive)	9.2% (inactive) and 12.7% (inactive)	0.1% (inactive) and 6.25% (inactive)	15.2% (inactive) and 14.8% (inactive)
CCN(CC)CCCNC	6.2% (inactive) and 26.6% (inactive)	-4.75% (inactive) and 7.75% (inactive)	3.2% (inactive) and 3.7% (inactive)	2.25% (inactive) and -25.1% (inactive)	-9.6% (inactive) and -4.5% (inactive)	7.3% (inactive) and 25.2% (inactive)
O=C(O)/C=C/C=C/C(=O)O	-5.1% (inactive) and 14.2% (inactive)	-4.45% (inactive) and -10.2% (inactive)	-3.8% (inactive) and -1.95% (inactive)	7.8% (inactive) and -17.9% (inactive)	-0.8% (inactive) and -14.6% (inactive)	-10.6% (inactive) and 2.75% (inactive)
COc1ccc2c(c1OC)CN(C)CCc1cc3c(cc1C(=O)C2)OCO3	-5.15% (inactive) and -35.8% (inactive)	15.7% (inactive) and -17.1% (inactive)	-0.5% (inactive) and -14.6% (inactive)	49.6% (inactive) and 11.8% (inactive)	7.7% (inactive) and -18.5% (inactive)	-29.9% (inactive) and -8.35% (inactive)
O=C(O)C1(O)C[C@@H](O)C(O)[C@H](O)C1 (stereo partly specified)	4.9% (inactive) and -19.3% (inactive)	0.15% (inactive) and -14.2% (inactive)	-3.65% (inactive) and -30.1% (inactive)	21.2% (inactive) and 23.8% (inactive)	-4.65% (inactive) and -2.35% (inactive)	3.6% (inactive) and -2.65% (inactive)
CC(Cc1ccccc1)NC1=NCCO1 (stereo unspecified)	-10.2% (inactive) and -16.2% (inactive)	-4.95% (inactive) and -18.4% (inactive)	0.55% (inactive) and 1.5% (inactive)	17.1% (inactive) and -13.2% (inactive)	-25.9% (inactive) and -27.4% (inactive)	0.1% (inactive) and 72.5% (active)
CC1CCOS(=O)O1 (stereo unspecified)	6.55% (inactive) and -13.5% (inactive)	-15% (inactive) and 6.9% (inactive)	19.1% (inactive) and -9.65% (inactive)	12.1% (inactive) and 11.6% (inactive)	-4.45% (inactive) and 7.7% (inactive)	18.2% (inactive) and -7% (inactive)
CC(CCC(=O)O)C1CCC2C3C(O)CC4CC(O)CCC4(C)C3CC(O)C12C (stereo unspecified)	42.7% (inactive) and 3.65% (inactive)	46.2% (inactive) and -12.6% (inactive)	45.4% (inactive) and -17.3% (inactive)	47.6% (inactive) and 0.9% (inactive)	46.7% (inactive) and -9.35% (inactive)	35.9% (inactive) and 14.2% (inactive)
C/C(=N\NC(=O)c1ccncc1)c1ccc(F)cc1	3.95% (inactive) and -7.7% (inactive)	9.55% (inactive) and -14.3% (inactive)	4.15% (inactive) and -16.4% (inactive)	3.85% (inactive) and 0.7% (inactive)	5.5% (inactive) and -28.4% (inactive)	14.3% (inactive) and -4.6% (inactive)
CC(=O)Nc1ccc(S(=O)c2ccc(NC(C)=O)cc2)cc1	-25.6% (inactive) and 12% (inactive)	-21.3% (inactive) and 9.5% (inactive)	-45.5% (inactive) and 12.1% (inactive)	7.1% (inactive) and -22.4% (inactive)	-15.6% (inactive) and 10.3% (inactive)	-34.8% (inactive) and 24.6% (inactive)
O=C(c1ccco1)C(O)c1ccco1 (stereo unspecified)	18.4% (inactive) and -8.55% (inactive)	-12.6% (inactive) and -3.75% (inactive)	1.55% (inactive) and 11.1% (inactive)	3.95% (inactive) and -7.7% (inactive)	15.7% (inactive) and 1.55% (inactive)	-0.05% (inactive) and -12.2% (inactive)
OC1CC2CCC(C1)S2 (stereo unspecified)	-1.3% (inactive) and 4.3% (inactive)	-25.3% (inactive) and -2.75% (inactive)	-3.7% (inactive) and 13.3% (inactive)	9.85% (inactive) and 13.3% (inactive)	2.5% (inactive) and 4.4% (inactive)	-11.6% (inactive) and -1.55% (inactive)
NC(Cn1ccc(=O)c(O)c1)C(=O)O (stereo unspecified)	9.8% (inactive) and -0.85% (inactive)	18.6% (inactive) and 5.7% (inactive)	7.35% (inactive) and 21.9% (inactive)	13.2% (inactive) and 6.8% (inactive)	10.7% (inactive) and 11.4% (inactive)	-90.2% (inactive) and 4.3% (inactive)
O=C(NC(Cc1ccccc1)C(=O)O)OCc1ccccc1 (stereo unspecified)	4.2% (inactive) and 0.2% (inactive)	23.9% (inactive) and 6.9% (inactive)	12.1% (inactive) and 1% (inactive)	-9.35% (inactive) and -1.55% (inactive)	20.7% (inactive) and -5.15% (inactive)	14.7% (inactive) and 16.9% (inactive)
CC(=O)c1ccc(-c2ccccc2-c2ccccc2)cc1	-9.3% (inactive) and 43.7% (inactive)	5.95% (inactive) and 3.5% (inactive)	3.6% (inactive) and 16.4% (inactive)	-21.2% (inactive) and -26.1% (inactive)	-0.3% (inactive) and 4.35% (inactive)	1.15% (inactive) and 33.1% (inactive)
OCC1OCOC2C(CO)OCOC12 (stereo unspecified)	-9.2% (inactive) and -8.3% (inactive)	-21.4% (inactive) and -3.75% (inactive)	-9.95% (inactive) and 15.6% (inactive)	0.65% (inactive) and -36.2% (inactive)	-13.8% (inactive) and -4.7% (inactive)	-4.7% (inactive) and -3.1% (inactive)
